Shown are actives, neighbours in structure and some others; about 6.1% of the full set was active somewhere.
D1 potentiator: Potentiators of Human D1 Dopamine Receptor: qHTS; HEK293 TREx D1 cells, calcium flux, dopamine EC20 potentiation; potentiation, % at 10 µM; AID 504651, 2011; D(1A) dopamine receptor (Homo sapiens), P21728; 0.036% of 360,000 active; in the data active = potentiation above about 30%
DRD3 agonist: qHTS of D3 Dopamine Receptor Agonist: qHTS; D3R DiscoveRx beta-arrestin cells, luminescence, 90 min; max activation, %; 0.58% of 410,000 active; in the data active = max activation above about 30%
Target sequence (P35462 whole entry, looked up): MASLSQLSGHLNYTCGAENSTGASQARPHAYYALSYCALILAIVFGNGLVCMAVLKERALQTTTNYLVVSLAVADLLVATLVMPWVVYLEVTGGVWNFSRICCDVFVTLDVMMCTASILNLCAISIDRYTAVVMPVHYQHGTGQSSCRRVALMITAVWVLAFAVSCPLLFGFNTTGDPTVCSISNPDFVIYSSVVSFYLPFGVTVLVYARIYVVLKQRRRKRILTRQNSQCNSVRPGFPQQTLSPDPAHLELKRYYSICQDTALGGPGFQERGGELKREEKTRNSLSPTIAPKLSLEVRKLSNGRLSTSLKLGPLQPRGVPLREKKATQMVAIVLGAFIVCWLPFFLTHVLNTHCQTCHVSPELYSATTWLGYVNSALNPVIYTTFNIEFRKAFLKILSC
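Agonist-mode cell screen: cells plated at 1500/well and incubated overnight at 37 °C, then exposed to library compounds for 90 min at 37 °C. Detection reagent was added for 30–60 min at room temperature, and luminescence was read.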
DRD3 antagonist: qHTS of D3 Dopamine Receptor Antagonist: qHTS | D(3) dopamine receptor (Homo sapiens), P35462 | D3R cells, DiscoveRx beta-arrestin luminescence, antagonist mode; hits give low values | max response, negative = inhibition, % | 2.5% of 360,000 active | AID 652054, 2013; in the data active = max response below about -50%; inconclusive = no clear call, values can overlap the other calls
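Cells expressing the human receptor were seeded at 1500 cells/well, incubated overnight at 37 degrees C in 5% CO2, then exposed to library compounds with dopamine controls for 90 minutes at 37 degrees C before luminescent detection.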
D1 antagonist: Antagonist of Human D 1 Dopamine Receptor: qHTS; 3.2% of 360,000 active; HEK293 TREx D1 cells, calcium flux, dopamine EC80; hits give low values; AID 504652, 2011; activity change, negative = inhibition, % at 10 µM; D(1A) dopamine receptor (Homo sapiens), P21728; in the data active = activity change below about -30%
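Tetracycline-induced HEK293 T-REx cells with force-coupled D1 receptor were loaded with a no-wash calcium dye. Compound was added after a 10 s baseline and read kinetically for 180 s; EC80 dopamine was then added and calcium flux followed another 180 s.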
D1 ag: Allosteric Agonists of the Human D1 Dopamine Receptor: qHTS; AID 504660, 2011; activation, % at 2 µM; HEK293 T-REx D1 cells, calcium flux, agonist mode; 1% of 360,000 active; in the data active = activation above about 30%
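Tetracycline-induced HEK293 TREx D1 cells, force-coupled to calcium signalling, were dye-loaded with a no-wash calcium kit. Compound was pin-added after a 10 s baseline. Fluorescence was read kinetically at 1 cycle/s for 180 s, with calcium rises flagged as agonism.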
ERG Ets-DNA blk: qHTS for Small Molecule Inhibitors of the ERG Ets/DNA interaction. fluorescence polarization, His-ERG Ets domain / labelled DNA. Potency, µM (series often up to 76.9 µM), usual class: inhibitors. 0.028% of 370,000 active; active = well fitted inhibition curve with a large enough effect in the polarisation, with a control signal flat; inconclusive = small, poorly fitted or top-dose-only effect, or effect the other way, or a change in a side signal; inactive = no such curve, though single readings can be large or run the other way; the % refers to the polarisation;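 also: polarization taken with two DNA probes labelled with fluorescein and Texas red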
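His-tagged ERG Ets domain (1 uM in the protein solution; 300mM KCl, 50mM Tris-HCl, 1mM EDTA, 1mM DTT, pH 7.5) received compound, then a probe mix of 5 nM fluorescein-DNA and 100nM Texas-615-DNA. Fluorescence polarization was read for both dyes.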
Large screens that a line does not name were inactive; ! = repeats disagree.

Cc1ccc(C)c(N2CCN(CC(=O)Nc3ccc([N+](=O)[O-])cc3C(=O)Nc3ccccc3F)CC2)c1	DRD3 agonist 50
O=C(/C=C/c1cccc([N+](=O)[O-])c1)n1cnc2ccccc21	DRD3 antagonist -103.9
Cc1nc2ccccc2n1CCOc1ccc([N+](=O)[O-])cc1	D1 antagonist -40
COc1ccc(CN2CCC(N(CCc3ccccc3)Cc3ccccc3)CC2)c(OC)c1	DRD3 antagonist -62
CC(C)CCC1(CCNC(C)c2cccs2)CCOC(C)(C)C1 (stereo not given)	D1 antagonist -36
COCCn1c(SCC(=O)c2ccc3c(c2)OCCO3)nnc1C(C)C	none
COc1ccc(NC(=S)N/N=C2/CCCc3c(C)cc(C)cc32)cc1	D1 antagonist -40
Cc1onc(-c2c(F)cccc2Cl)c1C(=O)NC(=S)Nc1c(C)n(C)n(-c2ccccc2)c1=O	D1 antagonist -67
Clc1ccc(OCCN2CCOCC2)cc1Cl	DRD3 antagonist -66.4
C=CCc1cc(Cl)ccc1OCCOCCNCCOC	none
COc1cc(CN(C(=O)COc2ccc(F)cc2)c2ccccn2)cc(OC)c1OC	none (no result: DRD3 antagonist)
COc1ccc(C)cc1Nc1n[n+](-c2ccccc2)c(-c2ccc(NC(C)=O)cc2)s1	D1 antagonist -31.3
CCN(Cc1ccccc1)Cc1nnnn1Cc1ccccc1	D1 antagonist -73
O=c1c2cc3c(cc2[nH]c(=S)n1CCN1CCOCC1)OCO3	D1 antagonist -49.6
CCc1ccccc1NC(=O)COc1cccc(-n2cnnn2)c1	D1 ag 44 (no result: D1 potentiator)
OC(c1cccc(CN2CCCCC2)c1)c1ncc(-c2cccc(C(F)(F)F)c2)[nH]1 (stereo not given)	none (no result: D1 potentiator, D1 antagonist, D1 ag, ERG Ets-DNA blk)
C=CCn1c(CCc2ccccc2)nnc1SCC(=O)OC	none
CN(C)c1ccc(C(=O)/C=C/c2cccnc2)cc1	none
O=C(COC(=O)[C@H](Cc1ccccc1)NC(=O)c1cccs1)NC1CCCCC1	D1 antagonist -43
Cc1ccc(NC(=O)c2c(NC(=O)C(F)(F)F)sc3c2CCCCC3)cc1	D1 antagonist -42, D1 ag 32 (no result: DRD3 antagonist)
COc1ccccc1NS(=O)(=O)c1ccc(O)c(C(=O)OCC(=O)N2CCc3ccccc32)c1	none
O=C(c1ccc(=O)[nH]n1)N1CCN(S(=O)(=O)c2ccccc2F)CC1	none (no result: D1 potentiator, D1 antagonist, D1 ag)
CCN(CC)S(=O)(=O)c1ccc(NCc2ccccn2)nc1	none
COc1ccc(CNC(=O)Cc2c(C)c3c(O)cc(C)cc3oc2=O)cc1	none (no result: DRD3 antagonist)
COc1ccc(C(=O)c2c(-c3ccc(OC)cc3)oc3ccccc23)cc1	DRD3 antagonist -63.3 (no result: D1 antagonist)
CCOc1ccccc1CNC(=O)c1cc(-c2ccc(C)c(C)c2)nc2ccccc12	none (no result: DRD3 antagonist)
CCOc1cc(C(=O)NN=C2CCCC2)cc(OCC)c1OCC	DRD3 antagonist -50.8
CCC(c1nnc(SCC(=O)Nc2cc(Cl)ccc2C#N)n1C1CCCCC1)N(C)C (stereo not given)	none
c1csc(-c2noc(COc3ccc4c(c3)CCCC4)n2)c1	D1 antagonist -38.6
COc1ccc(NC(=O)CSc2nnc(-c3nonc3NC(C)=O)n2-c2ccccc2)cc1	D1 antagonist -46 (no result: DRD3 antagonist)
Cc1ccc(CNC(=O)[C@H]2O[C@@H](n3ccc(N)nc3=O)[C@H](O)[C@@H]2O)o1	DRD3 antagonist -126 (no result: D1 potentiator, D1 antagonist, D1 ag, ERG Ets-DNA blk)
O=C(Oc1cccc2c(O)cccc12)c1ccccc1Cl	none (no result: D1 potentiator, D1 antagonist, D1 ag)
COc1ccc(CN(C#N)c2nc(SC)nc(N(C)C)n2)cc1	none
COc1ccc(CNC(=O)CCc2ccc(S(=O)(=O)N3CCCCCC3)cc2)cc1	none
CCNC(=O)C1(C)CCCN(Cc2csc(-c3ccc(Cl)cc3)n2)C1 (stereo not given)	none (no result: D1 potentiator, D1 antagonist, D1 ag, ERG Ets-DNA blk)
O=C(c1ccc2ccccc2c1)N1CCN(Cc2ccccc2)CC1	DRD3 antagonist -86.3
Cc1ccccc1Nc1nnc(SCC(=O)NCc2cccs2)s1	D1 antagonist -41
COCCNC(=O)c1cccc(OC2CCN(Cc3ccc(C(=O)OC)cc3)CC2)c1	none
OCCN1CCN(c2ncnc3c2c(-c2ccccc2)cn3-c2ccc(F)cc2)CC1	DRD3 antagonist -75
O=C(CC1C(=O)N(c2ccccc2)C(=O)N1Cc1ccco1)Nc1ccccc1 (stereo not given)	D1 antagonist -44
Nc1cc2c(cc1Cl)-c1ccccc1C2	none (no result: D1 potentiator, D1 antagonist, D1 ag)
Cc1ccccc1NC(=O)c1cc(N)ccc1N1CCCCC1	D1 antagonist -55
CCCOc1ccc(CN2C(=O)C(=O)c3cccc(C)c32)cc1	none (no result: DRD3 antagonist)
COc1ccc(-c2ccc(NS(=O)(=O)c3ccc(NC(C)=O)cc3)cc2)nn1	none (no result: DRD3 antagonist)
Oc1ccc(/C=N/NC(=S)Nc2cccnc2)c(O)c1O	DRD3 agonist 37
O=C(Nc1c(-c2ccccc2)[nH][nH]c1=O)c1ccccc1	none (no result: D1 potentiator, D1 antagonist, D1 ag, ERG Ets-DNA blk)
Cc1cc(C)nc(SCc2ccc(C(=O)N/N=C/c3ccncc3)cc2)n1	none
COc1ccc(NCc2cc3cc4c(cc3n(CC(=O)Nc3cc(C)cc(C)c3)c2=O)OCO4)cc1	none (no result: DRD3 antagonist)
CCOC(=O)C1=CCC(c2ccccc2C)N(S(=O)(=O)c2ccc(C)cc2)C1 (stereo not given)	DRD3 antagonist -50 (no result: D1 potentiator, D1 antagonist, D1 ag, ERG Ets-DNA blk)
O=C(O)c1cccc2c1-c1c(cccc1[N+](=O)[O-])C2	none (no result: D1 potentiator, D1 antagonist, D1 ag)
COc1ccccc1/C=N/NC1=NCCCCC1	none (no result: ERG Ets-DNA blk)
Cc1ccc(-c2ccc3nnc(SCC(=O)NCC4CCCO4)n3n2)cc1 (stereo not given)	none
CC(C)Oc1ccc(CNCCC2(C(C)C)CCOC(C)(C)C2)cc1 (stereo not given)	none
O=C(O)C1CCN(S(=O)(=O)c2cccs2)CC1	none
COc1ccccc1NS(=O)(=O)c1cccc(C(=O)OCC(=O)Nc2cc(C)on2)c1	D1 antagonist -32
O=C(NCc1cn(-c2ccccc2)nc1-c1ccccc1)c1cccc([N+](=O)[O-])c1	D1 antagonist -33
O=C(NN=C1CCN(Cc2ccccc2)CC1)c1ccccc1O	D1 antagonist -30.9
